A selection: hits, their analogues and other compounds. The true share with any hit is near 22%.
CYP2C9 inh = blocks human cytochrome P450 2C9 | actives 20% (n = 96,000) | P11712 | CYP2C9 Supersomes, luciferin-H conversion, luminescence | inhibition, % at 5 µM;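 active = blocking of liver enzyme CYP2C9 beyond about 50% at 5 µM, limit read from the data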
CYP2C9 act = increases human cytochrome P450 2C9 activity | P11712 | recombinant CYP2C9, luciferin-H conversion, luminescence; hits give high values; factor 1 = untreated enzyme, 0 = blocked | activation factor at 5 µM | actives 1.4% (n = 96,000) | AID 1024;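 active = activation factor of 2 or more for CYP2C9 at a 5 µM dose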;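 note: 0 = sulfaphenazole-blocked wells and 1 = vehicle-only wells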
cytoskel mod = alters cytoskeleton assembly in HUVEC cells; actives 0.18% (n = 91,000); HUVEC TNFa F-actin phalloidin imaging, high content; inhibition, % at 2 µM; AID 836;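 active = inhibition above the batch mean plus 3 SD and confirmed as a hit by visual image inspection, cut at about 30% in these data, passing the limit was not always enough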
CYP2C19 activ = cytochrome P450 2C19 (human) activation | activation factor at 5 µM | P33261 | recombinant CYP2C19, luciferin-H EGE luminescence; hits give high values; 0 = fully inhibited enzyme, 1 = untreated enzyme | AID 1025 | 96,000 tested, under 10 active;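 active = activation factor of at least 2 at 5 µM in the primary screen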;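 note: 0 = wells with 2.5 mM tranylcypromine and 1 = vehicle-only wells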
Target sequence (P33261 whole entry, looked up): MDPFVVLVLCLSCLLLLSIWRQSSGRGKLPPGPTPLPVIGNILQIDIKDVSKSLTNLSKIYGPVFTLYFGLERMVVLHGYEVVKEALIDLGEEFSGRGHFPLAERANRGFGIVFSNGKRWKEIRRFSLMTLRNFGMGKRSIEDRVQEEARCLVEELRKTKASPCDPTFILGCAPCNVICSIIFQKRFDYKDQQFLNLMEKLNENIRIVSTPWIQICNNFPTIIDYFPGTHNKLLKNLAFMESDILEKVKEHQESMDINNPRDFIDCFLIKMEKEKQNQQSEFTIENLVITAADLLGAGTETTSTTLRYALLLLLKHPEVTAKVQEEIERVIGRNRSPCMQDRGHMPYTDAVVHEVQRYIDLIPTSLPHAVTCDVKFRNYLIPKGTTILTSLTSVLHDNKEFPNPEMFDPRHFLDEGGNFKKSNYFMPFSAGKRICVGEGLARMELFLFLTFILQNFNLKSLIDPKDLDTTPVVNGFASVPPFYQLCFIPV
E-sel TNF inh = TNF alpha driven E-selectin expression inhibition | HUVEC TNFa-induced E-selectin immunofluorescence, high content | inhibition, % at 2 µM | actives 0.71% (n = 120,000);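 active = inhibition above the batch mean plus 3 SD, and confirmed as a hit on visual image review, cut at about 43% in these data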;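 note: 0% = TNF-stimulated DMSO wells and 100% = unstimulated control wells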
CYP2C19 inh = blocks human cytochrome P450 2C19; actives 21% (n = 96,000); CYP2C19 Supersomes, luciferin-H EGE luminescence, 30 min; inhibition, % at 5 µM;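 active = CYP2C19 inhibition above a set limit at 5 µM in the primary screen, cut at about 50% in these data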;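 note: plate controls were negative control wells for no effect and 2.5 mM tranylcypromine positive control for full effect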
Active calls of the source: *; nt = no result shown.

SMILES	CYP2C9 inh	CYP2C9 act	cytoskel mod	CYP2C19 activ	E-sel TNF inh	CYP2C19 inh
O=C(NCc1cccc(C(F)(F)F)c1)C1CCN(c2ncccn2)CC1	67*	0.3	-12	0.8	18	16
CCN=C1SC(CC(=O)NCCc2ccc(OC)c(OC)c2)C(=O)N1CC (configuration not stated)	22	0.8	9	0.8	1	17
C/C(=N\N=C(/N)SC1CC(=O)N(c2ccc(Br)cc2)C1=O)c1cccs1 (configuration not stated)	48	0.5	25	0.9	-40	13
Oc1c(C(c2cccs2)N2CCOCC2)sc2ncnn12 (configuration not stated)	-24	1.2	-13	1.1	-1	-8
COc1ccc(S(=O)(=O)NCCC(C)C)cc1C	-87	1.9	1	0.2	nt	85*
Cc1ccc(NC(C(N)=O)c2c(C)[nH]c(=O)[nH]c2=O)cc1 (configuration not stated)	5	0.9	6	1	16	-4
CC(C)C(=O)c1cn(CC(=O)NCc2ccco2)c2ccccc12	nt	nt	5	nt	1	nt
COc1ccc(/C=C2/C(=O)N(CC3CCCO3)C(=S)N2C)c(OC)c1 (configuration not stated)	90*	0.1	3	0.4	-64	64*
CCc1cc2ccc(C)cc2nc1SCC(=O)c1ccc(NC(C)=O)cc1	92*	0.1	-43	0.4	-7	63*
CC(C)(C)C(=O)NC(=S)NNC(=O)C(c1ccccc1)c1ccccc1	nt	nt	nt	nt	-14	nt
COC(=O)CC1COc2ccccc2N1C(=O)c1cccc(Cl)c1 (configuration not stated)	46	0.5	-7	0.4	9	63*
CSc1nc2sc3c(c2c2nnnn12)CCC3	11	0.9	nt	0.4	nt	62*
Cc1ccc(S(=O)(=O)Nc2ccc3c(c2)nc2n3CCN(Cc3ccccc3)C2)cc1	96*	0	-8	0.2	18	83*
COc1ccc(C2NC(=S)N3C(c4ccc(OC)cc4)NC(=S)N23)cc1 (configuration not stated)	28	0.7	-11	0.5	-3	51*
c1ccc(-c2noc(CSc3nc4ccccc4o3)n2)cc1	5	0.9	0	0.9	nt	6
C=CCSC1=C(C#N)C(c2ccccc2)CC(=O)N1 (configuration not stated)	65*	0.3	-2	0.2	1	80*
CCN1C(=O)c2cccc3c(NC(=O)c4ccc(S(=O)(=O)N(C)C)cc4)ccc1c23	36	0.6	nt	0.9	nt	13
O=Cc1ccc(Sc2nnc(-c3ccccc3)o2)c([N+](=O)[O-])c1	13	0.9	-13	0.7	37	27
CCCCN=Cc1sc2ccc(OCC)cc2c1O	-9	1.1	nt	0.1	1	94*
COc1cccc(-n2nnnc2SCC(=O)Nc2cccc(C)n2)c1	-64	1.6	-18	0.7	-29	25
Cn1c(=O)n(Cc2ccc(F)cc2)c(=O)c2c1nc1n2CCCN1Cc1ccccc1	86*	0.1	-8	0	6	96*
COc1cccc(C2(O)CCN(C(=O)C3CCC3)CC2)c1	47	0.5	-5	0.4	nt	64*
Cc1cc2cc(CNC(=S)Nc3ccc(OC(F)(F)F)cc3)ccc2n1C	nt	nt	nt	nt	-7	nt
O=C(c1cccs1)N(Cc1nc2sc3c(c2c(=O)[nH]1)CCCC3)C1CCCC1	70*	0.3	nt	0.6	-21	37
CCC(C)NS(=O)(=O)c1ccc(NS(=O)(=O)c2ccc(F)cc2)cc1 (configuration not stated)	98*	0	nt	0.3	23	74*
SMILES	CYP2C9 inh	CYP2C9 act	cytoskel mod	CYP2C19 activ	E-sel TNF inh	CYP2C19 inh
CCN(CC)C(=O)Cn1cc(C(=O)C(=O)N2CC=C(c3ccccc3)CC2)c2ccccc21	nt	nt	nt	nt	3	nt
CC1(C)Cc2c(C#N)c(SCCOc3ccccc3)nc(N3CCOCC3)c2CO1	99*	0	-20	0.1	23	89*
COc1cccc(NC(=S)N2CCC(N(C)CC3CCCO3)CC2)c1 (configuration not stated)	nt	nt	nt	nt	-7	nt
Cc1ccc2cc(/C=N/NC(=O)CN3CCOCC3)c(Cl)nc2c1	10	0.9	2	1	-6	-1
CN1CCN(c2ccccc2NC(=O)Cc2cn(C)c3ccccc23)CC1	7	0.9	9	1	nt	3
CCOC(=O)c1ccc(/C=C2/C=C(c3ccccc3)N(c3ccc(Cl)c(C(=O)O)c3)C2=O)cc1	nt	nt	nt	nt	8	nt
Cc1cc2cc3c(cc2nc1SCC(=O)N1CCN(C(=O)c2ccco2)CC1)OCO3	80*	0.2	27	0.5	nt	48
CCC(=O)N/N=C(\C)CC(=O)Nc1ccc(Cl)cc1	nt	nt	nt	nt	1	nt
COc1cccc(CN(C)C(=O)c2ccc(S(=O)(=O)N3CCCC3)cc2)c1OC	20	0.8	-8	0.7	-26	28
O=C(Cn1c(C(F)(F)F)nc2ccccc21)c1ccccc1	39	0.6	14	0.5	-18	53*
O=C(NCCCn1ccnc1)C(=O)NCC1OCCN1S(=O)(=O)c1ccc(Cl)cc1 (configuration not stated)	nt	nt	nt	nt	11	nt
CCOC(=O)C1=C(c2ccccc2)NC(SCC(=O)NC2CCCCC2)=C(C#N)C1c1ccco1 (configuration not stated)	61*	0.4	1	0.7	-22	30
CC(C)CCN1CC(C(=O)NCCC2=CCCCC2)CC1=O (configuration not stated)	17	0.8	68*	0.8	-10	15
CCc1ccc2oc(-c3cc(N=Cc4cccc(OC)c4O)ccc3O)nc2c1	28	0.7	7	0.9	nt	8
COc1ccc(Cn2nnnc2C(c2cc(OC)ccc2OC)N2CCC(C(N)=O)CC2)cc1 (configuration not stated)	4	1	-16	0.6	18	38
CCOC(=O)c1c(-c2cccs2)csc1NC(=O)CN1CCOCC1	73*	0.3	nt	0.5	-40	45
OCCN(/C=N/c1nc(-c2ccc(Br)cc2)cs1)CCO	30	0.7	4	1	-10	0
CC1(C)CC(=O)C(C=Nc2ccc3cn[nH]c3c2)=C(O)C1	17	0.8	-3	0.5	nt	54*
COCCn1c(=O)[nH]c2cc(C(=O)NCc3ccccc3)ccc2c1=O	-1	1	14	1	5	0
Cc1oc(-c2ccc(Cl)cc2)nc1CN1CCCC(C(=O)N2CCN(C(=O)c3ccco3)CC2)C1 (configuration not stated)	52*	0.5	nt	0.4	nt	55*
CC(=O)C1=C(C)NC(SCC(=O)c2ccc(C)cc2)=C(C#N)C1c1ccco1 (configuration not stated)	96*	0	-15	0	-5	99*
Cc1nc(SCC(=O)Nc2cccc(Cl)c2)n[nH]1	23	0.8	33	0.4	23	64*
COc1cccc(CNC(=O)Cn2c(=O)oc3ccccc32)c1OC	4	1	-6	0.3	nt	66*
CC1CCCN(C(C(=O)Nc2ccc3c(c2)OCO3)c2ccccc2)C1 (configuration not stated)	82*	0.2	-5	0.2	nt	80*
Cc1ccc(NC(=O)CNS(=O)(=O)c2cccs2)cc1F	nt	nt	nt	nt	-12	nt
Cc1ccc2c(c1)N(CC(=O)Nc1ccc3c(c1)OCCO3)C(=O)CO2	17	0.8	-3	0.8	-4	21

Screens from PubChem BioAssay.
